Test [1] in a line: AP1 Signaling Pathway (AID 357; active means well fitted curve in either direction with a large enough effect, not every such curve was filed as active;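 further: ME-180 reporter cells stimulated with EGF at its EC50 level; on the % scale 0 is the no-effect control and ±100 the full control effect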). The settings on record: ME-180 AP-1-bla reporter, EGF-induced, beta-lactamase ratio, 5 h; at 7.69 µM (top of the series) unless noted. The procedure, abridged: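 First, ME-180 AP-1-bla cells were cultured overnight at 37 °C in low-serum Opti-MEM. Next, titrated compounds with EC50 EGF were incubated 5 hours. Finally, CCF4 was added for 2.5 hours and the 460/530 nm ratio recorded.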

Test [2] concerns the target Cytochrome P450 1A2 (Homo sapiens) (UniProt P05177). The test is described as follows: p450-cyp1a2 (AID 410; calls by dose curve;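 further: -100% = full effect of reference inhibitor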). The procedure, abridged:
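20nM CYP1A2 with 100uM Luciferin-ME (at Km) in 100mM KPO4; compound preincubated 10 min, NADPH regeneration added, 60 min at room temperature. Luciferin quantified by luminescence after detection reagent; normalized to 57 uM furafylline.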

Test [3] in a line: NFAT Signaling Pathway (AID 444; active means well fitted curve in either direction with a large enough effect, not every such curve was filed as active;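 further: carbachol stimulus at about its EC50 of 1 µM final; on the % scale 0 is the no-effect control and ±100 the full control effect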). The settings on record: Jurkat NFAT-bla M1, carbachol, beta-lactamase ratio, 5 h; at 7.69 µM (top of the series) unless noted. An outline of the steps: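 Jurkat cells carrying an NFAT-driven β-lactamase reporter and co-transfected muscarinic M1 receptor were treated with compound plus carbachol (1 uM final, an EC50 level) for 5 h at 37 °C. CCF4 loading followed for 1 h at RT; 460/530 nm ratio gave %activity.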

The nature of test [4]: Stat Signaling Pathway (AID 446; active means well fitted curve in either direction with a large enough effect, not every such curve was filed as active;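 further: ME-180 cervical cancer cells given 40 pM IL-6 alongside compound; SIE-controlled beta-lactamase reporter measured as 460/530 nm FRET emission ratio; on the % scale 0 is the no-effect control and ±100 the full control effect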). Conditions: ME-180 SIE beta-lactamase reporter, IL-6 stimulated, 5 h; at 7.69 µM (top of the series) unless noted. An outline of the steps: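 Reporter line: ME-180 cervical carcinoma, SIE-beta-lactamase. Treatment: compound with 40 pM IL-6, 5 hrs, 37 C, in low-serum OPTI-MEM with 10 mM HEPES pH 7.3. Detection: 460/530 nm fluorescence.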
Test [5] has as its target Glucocorticoid receptor (Homo sapiens) (UniProt P04150). The test can be described thus: GR-GFP Redistribution (AID 450;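 active means compounds whose dose series gives a full or clear partial fitted curve of increased nuclear translocation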; further: potency means the concentration at half of the fitted maximal effect). Conditions: U2OS GR-GFP nuclear translocation, laser cytometry, 2 h.
Test [6] has the same target. The test can be described thus: GR-EFC Redistribution (AID 451; calls by dose curve; further: potency means the concentration at half of the fitted maximal effect). The settings on record: CHO-K1 GR-EFC translocation, beta-gal luminescence, 2 h. An outline of the steps:
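CHO-K1 cells stably expressing nuclear-localized β-gal enzyme acceptor and GR fused C-terminally to the enzyme donor fragment; ligand-driven nuclear translocation restores β-gal by complementation. Compounds titrated up to 46 uM final, 2 h at 37 °C; luminescence read.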

Test [7] deals with Mitogen-activated protein kinase 10 (Mus musculus) (UniProt Q61831). The test is described as follows: JNK3 AlphaScreen Assay (AID 530; active means well fitted curve in either direction with a large enough effect, not every such curve was filed as active;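 further: kinase came from lysate of stimulated human HepG2 cells; signal reports phosphorylation of biotinylated GST-cJun 1-79 at Ser73 with 10 µM ATP; on the % scale 0 is the no-effect control and ±100 the full control effect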). An outline of the steps:
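Inhibitors reduce antibody binding to phosphorylated biotin-cJun, lowering AlphaScreen luminescence. Lysates from HepG2 cells pre-activated by IL-1beta plus TNF-alpha supplied JNK3; compounds were titrated.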

Test [8] deals with 3',5'-cyclic-AMP phosphodiesterase 4B (Homo sapiens) (UniProt Q07343). The test is described as follows: qHTS Assay for Inhibitors of PDE-IV (AID 607; active means well fitted activation curve with a large enough effect in the main read-out, with a control signal flat, not every such curve was filed as active; further: % of control where 0% means no effect). The procedure, abridged:
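Cell-based read-out of cAMP via a modified cyclic nucleotide-gated channel and membrane potential dye (535/590 nm) in HEK293 cells expressing PDE4 endogenously. Compounds tested up to 22.9 uM final; 100 uM RO 20-1724 reference.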
Background: Quantitative high-throughput screening tests each substance at several concentrations.

Test [9] deals with Guanine nucleotide-binding protein G(i) subunit alpha-1 (Homo sapiens) (UniProt P63096). The test can be described thus: qHTS Assay for Inhibitors of RGS12 GoLoco Motif Activity (Green Fluorophore) (AID 879).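 Further: 0% = labeled peptide with Gαi1 and full inhibition = labeled peptide alone without protein; negative values mean loss of peptide binding seen as reduced polarization.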 An outline of the steps:
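Fluorescence polarization assay: 50 nM Gαi1 with 10 nM FITC-labeled RGS12 GoLoco peptide in 10 mM Tris pH 7.5, 150 mM NaCl, 0.1 mM GDP, 0.05% NP40, 10 min at room temperature with compound.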

Test [10] can be described thus: qHTS Assay for Identification of Small Molecule Agonists for Thrombopoietin (TPO) Signaling Pathway (AID 917). Further: on the % scale 0 is the no-effect control and ±100 the full control effect. An outline of the steps:
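Murine Ba/F3 cells stably expressing human TPO receptor and a Glycoprotein IIb promoter–luciferase reporter were IL-3-starved overnight, then treated with compounds plus TPO (26 pM final, its EC50) for 24 hrs at 37 C; luminescence was read.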

Test [11] addresses Pyruvate kinase PKM (Homo sapiens) (UniProt P14618). The test is described as follows: qHTS Assay for Activators of Human Muscle Pyruvate Kinase (AID 954; active means well fitted curve in the direction sought with a large enough effect, not every such curve was filed as active;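 further: 0% = uninhibited enzyme and -100% = no enzyme or full thiadiazolimine inhibition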). An outline of the steps:
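Human PKM2 activity is measured as ATP generation, detected by luciferase-coupled luminescence. The enzyme (0.1 nM) acts on 0.5 mM PEP and 0.1 mM ADP for 1 h at ambient temperature; data are normalized to uninhibited and full-inhibition wells.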

Test [12] has as its target Alpha-galactosidase A (Homo sapiens) (UniProt P06280). The test can be described thus: Counterscreen for Glucocerebrosidase Inhibitors: qHTS Assay for Human alpha-Galactosidase at pH 4.5 (AID 992). Further: 0% is about no effect. An outline of the steps:
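Quantitative HTS: compounds tested from 0.7 nM up to 77 uM against 2 nM enzyme with 80 uM 4-MU alpha-D-galactopyranoside. The 20 min room-temperature reaction is stopped with 1M NaOH/1M glycine, pH 10.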
(The purpose of a counterscreen is to sort out artefacts and off-target activity.)

The target in test [13] is alpha-glucosidase (Oryza sativa, rice) (UniProt Q653V4). The test can be described thus: Counterscreen for Glucocerebrosidase Inhibitors: qHTS Assay for Rice alpha-Glucosidase at pH 5.0 (AID 997).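 Further: 0% = full activity with enzyme and -100% = basal without enzyme.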 The procedure, abridged:
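Rice alpha-glucosidase (4 nM final) with 400 uM 4-methylumbelliferyl-alpha-D-glucopyranoside in citrate buffer pH 5.0, 20 min at room temperature, stopped at pH 10; fluorescence 365/440 nm, compounds 0.7 nM–77 uM, AC50 from Hill fits.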

Test [14] addresses Cytochrome P450 3A4 (Homo sapiens) (UniProt P08684). The test is described as follows: qHTS Assay for Activators of Cytochrome P450 3A4 (AID 885). Further: nearly all actives have a fitted effect of over 65% in size. Further: potency means the concentration at half of the fitted maximal effect. The procedure, abridged:
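Signal was normalized against complete inhibition by 57 uM ketoconazole. The reaction used 20nM CYP3A4 with 25uM Luciferin-PPXE, 10-min compound preincubation and a 60-min NADPH-supported step at RT.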

Test [15] in a line: qHTS Assay for Identification of Small Molecule Antagonists for NFkB Signaling Pathway (AID 895; active means well fitted inhibition curve with a large enough effect in the signal ratio, with a control signal flat, not every such curve was filed as active; the % refers to the signal ratio; further: potency means the concentration at half of the fitted maximal effect). An outline of the steps:
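NFkB-bla ME-180 cervical carcinoma cells with beta-lactamase reporter under NFkB response element; compounds added, then TNF alpha at 10 pM final (EC50), 5 h at 37 C. LiveBLAzer substrate 2 h, room temperature; emission 460/530 nm at 405 nm excitation.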

The target in test [16] is Muscarinic acetylcholine receptor M1 (Rattus norvegicus) (UniProt P08482). The test can be described thus: qHTS Assay for Antagonists of Acetylcholine Muscarinic M1 Receptor: Measurement of IP-One Response (AID 944). Further: nearly all actives have a fitted effect of over 75% in size. The procedure, abridged: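 CHO cells stably expressing rat M1, pretreated 10 min with compound, then stimulated 30 min with carbachol at EC80 (200 nM) in LiCl-containing buffer pH 7.4; IP1 accumulation read by HTRF competition (665/620 nm).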

For test [17], the target named is Cytochrome P450 2C9 (Homo sapiens) (UniProt P11712). The test can be described thus: qHTS Assay for Inhibitors and Substrates of Cytochrome P450 2C9 (AID 883). Further: on the % scale 0 is the no-effect control and ±100 the full control effect; nearly all actives have a fitted effect of over 60% in size. The procedure, abridged: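 CYP2C9 deoxyluciferin hydroxylation, 37C, 60 min with NADPH regeneration; 10nM enzyme, 100uM Luciferin-H (KM). Glo detection reagent stopped reaction; luminescence normalized to sulphaphenazole (57uM) full inhibition.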

Values without a mark were called inactive. Records with an inconclusive call do not appear. Activity calls are given as the source filed them. Unless noted, the call rests on the fitted dose curve; in most records, active means well fitted curve in the direction sought with a large enough effect; inconclusive means small, poorly fitted or top-dose-only effect, or another doubt; inactive means no such curve, though single readings can be large; an effect the other way counts as inactive or inconclusive.

Chain of Glucocorticoid receptor (Homo sapiens) (P04150 whole entry, looked up): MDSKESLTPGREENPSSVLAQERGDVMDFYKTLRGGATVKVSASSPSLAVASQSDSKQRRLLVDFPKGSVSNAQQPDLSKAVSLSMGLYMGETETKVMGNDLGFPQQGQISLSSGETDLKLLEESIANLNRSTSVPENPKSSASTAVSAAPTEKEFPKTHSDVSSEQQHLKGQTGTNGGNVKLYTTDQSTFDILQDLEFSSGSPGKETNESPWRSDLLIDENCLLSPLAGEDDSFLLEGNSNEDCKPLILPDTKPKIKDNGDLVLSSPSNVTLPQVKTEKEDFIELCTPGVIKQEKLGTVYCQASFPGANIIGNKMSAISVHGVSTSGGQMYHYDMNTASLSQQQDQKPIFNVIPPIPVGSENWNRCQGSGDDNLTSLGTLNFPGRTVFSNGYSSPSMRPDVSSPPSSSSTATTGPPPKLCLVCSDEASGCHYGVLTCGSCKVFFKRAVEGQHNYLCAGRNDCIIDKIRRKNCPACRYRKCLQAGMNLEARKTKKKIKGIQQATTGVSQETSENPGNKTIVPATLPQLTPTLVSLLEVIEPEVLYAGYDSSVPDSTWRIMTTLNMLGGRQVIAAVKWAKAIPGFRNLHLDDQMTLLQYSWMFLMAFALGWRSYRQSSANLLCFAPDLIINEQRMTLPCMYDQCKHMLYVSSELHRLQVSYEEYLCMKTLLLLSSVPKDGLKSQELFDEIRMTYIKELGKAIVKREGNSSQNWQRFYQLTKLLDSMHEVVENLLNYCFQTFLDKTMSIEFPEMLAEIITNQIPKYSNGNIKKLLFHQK
Chain of Cytochrome P450 1A2 (Homo sapiens) (P05177 whole entry, looked up): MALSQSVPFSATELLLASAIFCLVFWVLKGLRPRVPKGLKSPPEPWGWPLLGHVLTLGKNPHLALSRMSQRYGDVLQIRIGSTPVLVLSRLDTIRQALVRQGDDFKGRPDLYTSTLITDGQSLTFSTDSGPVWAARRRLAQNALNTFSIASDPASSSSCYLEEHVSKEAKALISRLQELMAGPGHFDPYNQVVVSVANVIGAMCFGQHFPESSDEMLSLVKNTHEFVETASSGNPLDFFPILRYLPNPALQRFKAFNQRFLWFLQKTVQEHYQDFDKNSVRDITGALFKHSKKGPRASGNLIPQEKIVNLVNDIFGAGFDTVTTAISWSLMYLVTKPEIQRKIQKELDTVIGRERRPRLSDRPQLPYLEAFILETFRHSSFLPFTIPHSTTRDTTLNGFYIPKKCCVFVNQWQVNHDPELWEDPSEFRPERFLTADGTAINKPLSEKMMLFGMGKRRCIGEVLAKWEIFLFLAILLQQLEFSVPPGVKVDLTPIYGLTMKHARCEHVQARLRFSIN
Chain of Pyruvate kinase PKM (Homo sapiens) (P14618 whole entry, looked up): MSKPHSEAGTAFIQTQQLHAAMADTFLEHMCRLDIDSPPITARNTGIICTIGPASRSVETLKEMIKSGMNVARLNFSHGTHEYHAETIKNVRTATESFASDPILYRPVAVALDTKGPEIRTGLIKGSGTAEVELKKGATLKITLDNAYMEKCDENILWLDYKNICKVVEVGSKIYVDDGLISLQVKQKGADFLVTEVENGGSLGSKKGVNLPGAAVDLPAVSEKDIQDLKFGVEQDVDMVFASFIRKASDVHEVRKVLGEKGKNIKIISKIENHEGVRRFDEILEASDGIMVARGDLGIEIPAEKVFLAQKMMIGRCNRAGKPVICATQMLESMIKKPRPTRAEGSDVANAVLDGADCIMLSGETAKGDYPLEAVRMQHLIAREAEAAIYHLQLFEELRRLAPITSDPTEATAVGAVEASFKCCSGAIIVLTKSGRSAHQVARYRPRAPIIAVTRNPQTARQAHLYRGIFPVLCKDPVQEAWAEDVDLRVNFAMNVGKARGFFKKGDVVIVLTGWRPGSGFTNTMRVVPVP
Chain of Cytochrome P450 3A4 (Homo sapiens) (P08684 whole entry, looked up): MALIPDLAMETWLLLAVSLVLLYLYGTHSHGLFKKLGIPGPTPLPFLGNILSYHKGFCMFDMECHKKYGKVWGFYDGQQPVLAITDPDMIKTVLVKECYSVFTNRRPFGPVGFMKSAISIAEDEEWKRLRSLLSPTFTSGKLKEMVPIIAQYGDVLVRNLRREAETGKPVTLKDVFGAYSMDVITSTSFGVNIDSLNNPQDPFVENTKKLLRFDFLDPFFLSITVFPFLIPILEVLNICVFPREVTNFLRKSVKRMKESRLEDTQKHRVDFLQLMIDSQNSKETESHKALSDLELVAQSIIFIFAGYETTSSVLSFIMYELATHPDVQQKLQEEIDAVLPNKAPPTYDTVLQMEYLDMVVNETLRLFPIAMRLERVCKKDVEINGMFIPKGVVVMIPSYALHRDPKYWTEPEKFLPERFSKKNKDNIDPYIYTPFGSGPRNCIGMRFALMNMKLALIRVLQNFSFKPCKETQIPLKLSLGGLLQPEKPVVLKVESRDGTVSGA
Chain of Alpha-galactosidase A (Homo sapiens) (P06280 whole entry, looked up): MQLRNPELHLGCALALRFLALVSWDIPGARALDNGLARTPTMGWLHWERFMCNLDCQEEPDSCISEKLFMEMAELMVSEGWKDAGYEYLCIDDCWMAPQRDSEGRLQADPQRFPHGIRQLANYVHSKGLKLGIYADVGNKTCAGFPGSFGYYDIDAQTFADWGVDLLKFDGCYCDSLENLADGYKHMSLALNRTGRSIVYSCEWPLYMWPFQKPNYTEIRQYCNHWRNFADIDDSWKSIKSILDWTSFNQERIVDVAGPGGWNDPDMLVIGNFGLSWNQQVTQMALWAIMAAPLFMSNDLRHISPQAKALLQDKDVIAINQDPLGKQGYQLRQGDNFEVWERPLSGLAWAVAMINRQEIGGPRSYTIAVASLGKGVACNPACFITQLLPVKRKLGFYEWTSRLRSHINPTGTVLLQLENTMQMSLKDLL
Chain of 3',5'-cyclic-AMP phosphodiesterase 4B (Homo sapiens) (Q07343 whole entry, looked up): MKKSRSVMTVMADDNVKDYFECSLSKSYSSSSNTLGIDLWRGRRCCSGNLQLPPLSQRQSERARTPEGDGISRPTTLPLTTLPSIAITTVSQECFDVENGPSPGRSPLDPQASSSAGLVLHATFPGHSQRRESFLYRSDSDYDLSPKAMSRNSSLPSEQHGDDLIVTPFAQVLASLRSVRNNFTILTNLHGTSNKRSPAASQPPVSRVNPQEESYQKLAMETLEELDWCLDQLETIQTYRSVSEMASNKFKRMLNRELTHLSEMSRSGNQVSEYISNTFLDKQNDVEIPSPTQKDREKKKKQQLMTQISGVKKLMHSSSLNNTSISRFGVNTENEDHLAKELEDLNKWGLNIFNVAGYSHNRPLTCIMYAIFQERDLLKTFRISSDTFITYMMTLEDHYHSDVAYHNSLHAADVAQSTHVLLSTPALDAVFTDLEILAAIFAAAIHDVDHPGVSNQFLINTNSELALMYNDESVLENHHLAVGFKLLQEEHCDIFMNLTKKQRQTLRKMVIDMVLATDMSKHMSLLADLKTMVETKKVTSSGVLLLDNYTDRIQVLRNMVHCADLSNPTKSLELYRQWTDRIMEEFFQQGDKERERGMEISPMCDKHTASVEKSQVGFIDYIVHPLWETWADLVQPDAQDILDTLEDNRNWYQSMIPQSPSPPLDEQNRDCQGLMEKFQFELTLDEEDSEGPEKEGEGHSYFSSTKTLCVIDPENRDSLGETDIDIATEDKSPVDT
Chain of Guanine nucleotide-binding protein G(i) subunit alpha-1 (Homo sapiens) (P63096 whole entry, looked up): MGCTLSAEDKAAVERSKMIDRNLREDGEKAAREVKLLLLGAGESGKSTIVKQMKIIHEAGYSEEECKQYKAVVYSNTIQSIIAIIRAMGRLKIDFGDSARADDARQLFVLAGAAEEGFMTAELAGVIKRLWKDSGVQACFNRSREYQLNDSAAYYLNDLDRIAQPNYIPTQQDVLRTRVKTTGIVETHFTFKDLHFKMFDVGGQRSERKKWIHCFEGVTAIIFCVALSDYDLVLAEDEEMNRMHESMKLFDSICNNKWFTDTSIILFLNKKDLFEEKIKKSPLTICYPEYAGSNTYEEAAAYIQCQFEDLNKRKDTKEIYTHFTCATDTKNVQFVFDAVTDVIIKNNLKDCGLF
Chain of Muscarinic acetylcholine receptor M1 (Rattus norvegicus) (P08482 whole entry, looked up): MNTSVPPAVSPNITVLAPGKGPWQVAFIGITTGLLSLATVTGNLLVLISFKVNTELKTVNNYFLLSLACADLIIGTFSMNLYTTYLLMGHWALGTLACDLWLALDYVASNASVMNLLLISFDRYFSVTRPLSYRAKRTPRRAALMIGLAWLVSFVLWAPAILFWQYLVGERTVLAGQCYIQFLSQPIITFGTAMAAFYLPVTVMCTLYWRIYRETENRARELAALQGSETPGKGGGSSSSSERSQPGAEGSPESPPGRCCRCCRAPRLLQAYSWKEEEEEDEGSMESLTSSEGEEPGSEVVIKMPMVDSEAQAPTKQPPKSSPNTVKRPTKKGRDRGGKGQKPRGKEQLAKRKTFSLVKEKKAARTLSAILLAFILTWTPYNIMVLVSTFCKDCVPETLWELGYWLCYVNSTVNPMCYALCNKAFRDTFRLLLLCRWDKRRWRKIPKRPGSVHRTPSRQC
Chain of Cytochrome P450 2C9 (Homo sapiens) (P11712 whole entry, looked up): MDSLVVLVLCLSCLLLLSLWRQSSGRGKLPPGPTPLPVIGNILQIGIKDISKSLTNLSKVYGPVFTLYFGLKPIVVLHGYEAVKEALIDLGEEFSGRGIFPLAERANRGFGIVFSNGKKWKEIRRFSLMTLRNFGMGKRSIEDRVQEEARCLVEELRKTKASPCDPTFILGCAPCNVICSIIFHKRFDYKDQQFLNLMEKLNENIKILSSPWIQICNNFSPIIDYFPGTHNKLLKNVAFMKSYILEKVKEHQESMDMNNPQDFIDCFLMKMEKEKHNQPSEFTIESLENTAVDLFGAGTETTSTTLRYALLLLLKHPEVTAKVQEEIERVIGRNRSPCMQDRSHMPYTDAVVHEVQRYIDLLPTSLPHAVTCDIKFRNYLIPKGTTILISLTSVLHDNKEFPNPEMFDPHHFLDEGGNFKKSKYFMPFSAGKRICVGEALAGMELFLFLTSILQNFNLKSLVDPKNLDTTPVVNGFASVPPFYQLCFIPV

On to `Nc1nc(N)c2nc(CNc3ccc(C(=O)N[C@H](CCC(=O)O)C(=O)O)cc3)cnc2n1`, for which the activity change, negative = inhibition in test [1] was 1.47% [at 38 µM]; in test [3], 13.5% [at 38 µM]. The Potency result in test [2], in test [7], in [8] and in test [13] was “inactive” each time. The activity, negative = inhibition in test [4] was -0.643% [at 38 µM]. The Potency in test [5] and in test [6] was over 46 µM throughout. Further, the compound was called inactive in test [9], in test [10], in test [11] and in [12].

Take `COc1cc2c(cc1OC)[C@H](c1ccccc1)CN(C)CC2`: the activity change, negative = inhibition was -2.12% [at 38 µM] in [1] and -8.45% [at 38 µM] in test [3]. The Potency result in test [2], in [7], in [8], in test [15] and in test [16] was “inactive” throughout. In addition, the activity, negative = inhibition in [4] was 0.584% [at 38 µM]. Further, the Potency in test [5] was over 46 µM; in test [6] it was over 46 µM; in [14], 12.6 µM (active). In addition, the outcome in test [9], in test [11] and in [12] was inactive.

As for `NC(=S)NCCC[C@@H](N)C(=O)O`, the results for the activity change, negative = inhibition in test [1] and in test [3] were 4.46% [at 38 µM] and 4.17% [at 38 µM], respectively. Also, the Potency entry in test [2], in test [7], in [8], in test [14], in test [15] and in test [16] was “inactive” throughout. Moreover, in [13], the Potency entry is “inactive”. In addition, the activity, negative = inhibition in test [4] is -8.44% [at 38 µM]. Further, the Potency in [5] and in test [6] was over 46 µM each time. In addition, the outcome in [9], in test [10], in [11] and in test [12] was inactive.

Consider `N=c1ccn2c(n1)O[C@@H]1[C@@H](O)[C@H](CO)O[C@H]12`, for which the activity change, negative = inhibition in test [1] was -4.43% [at 38 µM]; in [3], -5.26% [at 38 µM]. Besides, the Potency entry in [2], in [7], in [8], in [17], in test [16] and in test [13] was “inactive” in each case. Besides, the activity, negative = inhibition in test [4] is 0.604% [at 38 µM]. Besides, the Potency in test [5] and in test [6] was over 46 µM in each case. For the same compound, the call in test [9], in test [11] and in test [12] was inactive.

For `OC[C@@H]1O[C@@H](n2cnc3c(NC4CCCC4)ncnc32)[C@@H](O)[C@H]1O`, the activity change, negative = inhibition is -0.201% [at 38 µM] in [1] and 1.91% [at 38 µM] in test [3]. Also, the Potency result in test [2], in test [7] and in test [8] was “inactive” each time. Moreover, the activity, negative = inhibition in test [4] is 12.2% [at 38 µM]. The Potency in test [5] and in test [6] was over 46 µM each time. The call in [9], in [10], in test [11] and in test [12] was inactive.

For `C[C@@H](Cc1ccccc1)Nc1ncnc2c1ncn2[C@@H]1O[C@@H](CO)[C@H](O)[C@@H]1O`, the activity change, negative = inhibition was -12.1% [at 38 µM] in test [1] and -0.283% [at 38 µM] in [3]. Further, the Potency result in [2], in test [7], in test [8], in [14], in test [16] and in [13] was “inactive” each time. In test [4], the activity, negative = inhibition was -0.703% [at 38 µM]. The Potency was over 46 µM in test [5], over 46 µM in [6] and 3.98 µM (active) in test [15]. Also, the compound was classed as inactive in [9], in test [10], in test [11] and in [12].

These data come from PubChem BioAssay (NCATS).
